Myc binder – binds human c-Myc on microarray | P01106 | small molecule microarray, His-c-Myc binding, anti-His fluorescence | calls only | 17,000 compounds, 1.5% hits | AID 624141;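 active means spot fluorescence over background with P-value below 7% in all four replicate spots, showing protein binding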;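 further: score is binary with 100 for all four spots passing and 0 otherwise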
p53 PUMA act – restores mutant p53 pathway signaling in SW480 cells; 28,000 compounds, 1.5% hits; SW480 PUMA-promoter luciferase, p53 mutant reactivation; activation, % at 9.98 µM; in the data active means activation above about 52%
NFkB SMM – NF-kappa-B p105 (human) binding; 17,000 compounds, 1.3% hits; P19838; Small molecule microarray, anti-His fluorescence binding; calls only;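 active means spot fluorescence over background significantly raised, with a chance value under 7% in all four replicate spots of the compound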;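 further: probe protein is his-tagged human p50 processed subunit at 1 µg/ml; raw spot fluorescence signals with no normalization applied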
mut p53 SMM – binds human mutant p53 on microarray. 17,000 compounds, 0.4% hits. AID 624136. calls only. small molecule microarray binding, anti-GST fluorescence;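 active means compounds whose four printed spots each glow above background more than chance allows, each with a p-value under 7%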
STAT3 binder – binders of human STAT3; Small molecule microarray, His-STAT3 binding, anti-His fluorescence; P40763; 17,000 compounds, 0.2% hits; calls only;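 active means compounds whose four printed spots each show fluorescence over background unusually high for their array block, chance value under 7%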
Target sequence (P40763 whole entry, looked up): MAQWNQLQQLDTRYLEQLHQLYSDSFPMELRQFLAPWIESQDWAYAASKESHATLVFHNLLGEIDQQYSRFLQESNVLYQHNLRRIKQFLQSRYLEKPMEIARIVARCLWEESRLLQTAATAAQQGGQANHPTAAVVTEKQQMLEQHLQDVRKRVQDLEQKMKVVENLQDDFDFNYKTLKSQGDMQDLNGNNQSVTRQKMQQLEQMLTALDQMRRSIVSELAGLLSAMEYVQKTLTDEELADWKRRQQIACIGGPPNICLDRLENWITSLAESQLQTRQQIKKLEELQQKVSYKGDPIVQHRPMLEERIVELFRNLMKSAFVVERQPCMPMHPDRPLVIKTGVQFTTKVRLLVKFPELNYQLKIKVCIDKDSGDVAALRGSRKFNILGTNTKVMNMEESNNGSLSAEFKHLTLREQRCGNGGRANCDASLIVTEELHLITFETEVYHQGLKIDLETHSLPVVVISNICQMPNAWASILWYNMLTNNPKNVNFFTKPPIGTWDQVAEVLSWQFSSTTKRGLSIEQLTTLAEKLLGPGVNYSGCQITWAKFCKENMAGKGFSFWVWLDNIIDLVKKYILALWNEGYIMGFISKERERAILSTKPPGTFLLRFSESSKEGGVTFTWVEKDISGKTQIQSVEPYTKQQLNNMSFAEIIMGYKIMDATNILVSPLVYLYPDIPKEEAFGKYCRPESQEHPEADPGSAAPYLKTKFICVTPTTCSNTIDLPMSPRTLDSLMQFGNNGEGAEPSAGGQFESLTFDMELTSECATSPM
* marks the source's active call; other numbers are inactive results; i = inactive; . = no result given; + = active, no number. Hits are enriched below; roughly 2.6% of the tested compounds scored in any of these assays.

SMILES	Myc binder	p53 PUMA act	NFkB SMM	mut p53 SMM	STAT3 binder
COc1ccc(-c2nc3ccccc3s2)cc1NC(=O)COc1ccc(Br)cc1	.	79*	.	.	.
N=c1c2cnn(-c3ccccc3)c2ncn1/N=C/c1ccc(Cl)cc1	.	16	.	.	.
CC(C)NC(=O)Nc1ccc2c(c1)C(=O)N([C@@H](C)CO)C[C@@H](C)[C@H](CN(C)Cc1ccccc1)OCCCC[C@@H](C)O2	i	5	i	i	i
CC(C(=O)Nc1cc(Cl)ccc1O)N1C(=O)c2ccccc2C1=O (stereo not drawn)	i	17	i	i	i
CC(C)NC(=O)Nc1ccc2c(c1)C(=O)N([C@H](C)CO)C[C@H](C)[C@@H](CN(C)Cc1ccccc1)OCCCC[C@H](C)O2	i	-1	+	i	i
O=C(O)c1ccc2c(c1)C1C3CCC(C3)C1C(c1ccccc1)N2 (stereo not drawn)	.	4	.	.	.
COc1ccc(-c2nc3ccccc3s2)cc1NC(=O)COc1ccc(C(C)C)cc1	.	48	.	.	.
Cc1cc(OCC(=O)Nc2cccc3ncccc23)cc(C)c1Cl	.	9	.	.	.
CCn1c(SCc2nc3ccccc3c(=O)[nH]2)nnc1-c1cc2cccc(OC)c2o1	.	-6	.	.	.
O=C(O)CNS(=O)(=O)c1cccc2nsnc12	.	9	.	.	.
COc1ccc(-c2nnc(SCC(=O)Nc3ccc(Br)c(C)c3C)n2C)cc1	.	-2	.	.	.
CC(=O)n1nc(-c2ccc(Cl)cc2)nc1NCc1ccco1	i	148*	i	i	i
CC(C)NC(=O)N(C)C[C@H]1OCCCC[C@H](C)Oc2ccc(NC(=O)c3ccncc3)cc2C(=O)N([C@@H](C)CO)C[C@H]1C	i	5	i	i	i
Cc1cc(Cl)ccc1OCC(=O)Nc1cccc(NC(=O)c2ccccc2C)c1	.	57*	.	.	.
C[C@@H]1CN([C@@H](C)CO)C(=O)c2cc(NC(=O)Nc3ccc(C(F)(F)F)cc3)ccc2O[C@@H](C)CCCCO[C@@H]1CN(C)CC1CCCCC1	i	.	+	i	i
CC(C)NC(=O)N(C)C[C@H]1OCCCC[C@@H](C)Oc2ccc(NC(=O)c3ccncc3)cc2C(=O)N([C@@H](C)CO)C[C@H]1C	i	10	+	i	i
C[C@@H]1CN([C@@H](C)CO)C(=O)c2cc(NC(=O)Nc3ccc4c(c3)OCO4)ccc2O[C@H]1CN(C)CC1CCCCC1	i	0	+	i	i
C[C@@H]1CCCCO[C@H](CN(C)C(=O)Nc2ccc(C(F)(F)F)cc2)[C@H](C)CN([C@H](C)CO)C(=O)c2cc(NS(C)(=O)=O)ccc2O1	+	-11	i	i	i
CCc1ccc(O)c(NC(=S)NC(=O)COc2ccc(C)cc2C)c1	.	10	.	.	.
CCOC(=O)COc1cccc(-c2nc3ccccc3s2)c1	.	-22	.	.	.
C[C@@H]1CN([C@@H](C)CO)C(=O)c2cc(NC(=O)Nc3cccc4ccccc34)ccc2O[C@@H](C)CCCCO[C@H]1CN(C)CC1CC1	.	0	.	.	.
COc1cc(OC)cc(-c2nnc(SCC(=O)Nc3ccc(I)cc3)o2)c1	.	25	.	.	.
C[C@H](CCC(=O)NCC(=O)O)[C@H]1CC[C@H]2[C@@H]3[C@H](O)C[C@@H]4C[C@H](O)CC[C@]4(C)[C@H]3C[C@H](O)[C@]12C	i	-3	i	i	i
O=C(CC1CCOCC1)Nc1ccc(I)cc1	.	63*	.	.	.
Cc1ccc2nc(SCc3nc4ccccc4n3C)[nH]c2c1	i	62*	i	i	i
SMILES	Myc binder	p53 PUMA act	NFkB SMM	mut p53 SMM	STAT3 binder
O=C(CSc1nc2ccc(NC(=O)c3ccccc3F)cc2s1)c1cccc([N+](=O)[O-])c1	i	76*	i	i	i
COCc1c(Br)c(C)nc(OCC(=O)O)c1C#N	+	-3	+	i	i
CC(=O)O[C@@]1(C)C[C@@H](OC(=O)/C=C/c2ccc(O)cc2)[C@@H]2C(C(=O)O)=COC(O[C@@H]3O[C@H](CO)[C@@H](O)[C@H](O)[C@H]3O)[C@@H]21 (stereo partly drawn)	i	-17	i	i	i
COc1cc(-c2nc3ccccc3s2)cc(Br)c1OCC(=O)O	+	-19	i	i	i
COc1ccc(OCCCSc2ncccn2)cc1	.	126*	.	.	.
COc1ccccc1NC(=O)CSc1nnc(-c2ccc(Cl)cc2)o1	i	89*	i	i	i
Cc1cccc(OCC(=O)Nc2cccc(-c3nnc(-c4ccccc4)o3)c2)c1C	.	68*	.	.	.
COc1ccc(NC(=O)CSc2ccccn2)c([N+](=O)[O-])c1	.	62*	.	.	.
c1ccc(-c2nn3c(C4COc5ccccc5O4)nnc3s2)cc1 (stereo not drawn)	i	59*	i	i	i
CC(C)NC(=O)Nc1ccc2c(c1)C(=O)N([C@@H](C)CO)C[C@H](C)[C@@H](CN(C)Cc1ccccc1)OCCCC[C@H](C)O2	+	-13	+	i	i
CCC(=O)Oc1c(S(=O)(=O)c2ccccc2)c(C)nn1C(C)(C)C	.	12	.	.	.
CCc1ccc2oc(-c3cccc(NC(=O)COc4ccccc4)c3)nc2c1	.	82*	.	.	.
Cc1cccc(C)c1NC(=O)CN(C1CCCCC1)S(=O)(=O)c1ccc(Cl)cc1	.	-14	.	.	.
CCCN(C)C[C@H]1OCCCC[C@@H](C)Oc2ccc(NS(=O)(=O)c3ccc(OC)cc3)cc2C(=O)N([C@@H](C)CO)C[C@H]1C	+	-3	i	+	i
Cc1nnc(SCC(=O)c2ccc3c(c2)OCCO3)s1	.	89*	.	.	.
C[C@@H]1CCCCO[C@H](CN(C)CC2CC2)[C@@H](C)CN([C@H](C)CO)C(=O)c2cc(NC(=O)Nc3cccc4ccccc34)ccc2O1	i	.	i	i	i
O=C(O)CCC(=O)Nc1cccc(C(F)(F)F)c1	.	-6	.	.	.
N#CCCSCc1ccc2oc(C(=O)O)cc2c1	+	-8	i	i	i
COc1ccc(CCNC(=S)Nc2ccc(-c3nc4ccc(C)cc4s3)cc2)cc1OC	i	3	i	i	i
C[C@@H]1O[C@H]2Oc3c(-c4ccc(O)cc4)oc4cc(O)c(c(O)c4c3=O)-c3cc(ccc3O)/C=C\C(=O)OC[C@H]3O[C@@H](O[C@H]([C@H]1O)[C@H]2O)[C@H](O)[C@@H](O)[C@@H]3O	i	1	i	i	i
Cc1nn(CCCC(=O)O)c(C)c1[N+](=O)[O-]	+	6	i	i	i
Cc1ccc(OCC(=O)Nc2cccc(-c3nnc(-c4ccccc4)o3)c2)cc1	.	119*	.	.	.
Cc1ccc(C2CC(=O)NC(SCC(=O)OC(C)C)=C2C#N)cc1 (stereo not drawn)	.	5	.	.	.
Cc1ccccc1C(=O)Nc1ccc2nc(SCC(=O)Nc3ccc([N+](=O)[O-])cc3)sc2c1	.	20	.	.	.
CC1(C)CC(=O)C=C(NCC2CCN(C(=S)Nc3ccccc3)CC2)C1	.	-9	.	.	.
CC(C)NC(=O)N(C)C[C@H]1OCCCC[C@@H](C)Oc2ccc(NC(=O)Nc3ccc(C(F)(F)F)cc3)cc2C(=O)N([C@@H](C)CO)C[C@H]1C	+	-64	+	i	i
Cc1ccc(N(CC(=O)Nc2cc(Cl)ccc2C)S(C)(=O)=O)c(C)c1	.	-5	.	.	.
COc1cc2c(cc1OC)CN(C(=O)[C@@H]1[C@H]3C(=O)O[C@H](c4ccccc4)[C@H](c4ccccc4)N3[C@H](c3ccc(O)cc3)[C@@]13C(=O)Nc1ccc(C#CC4=CCCCC4)cc13)CC2	i	.	i	i	i

Bioassay records as filed in PubChem BioAssay.
